In PubChem BioAssay (EPA / NIEHS):
Values joined by “and” are separate entries in the source; they are usually repeats but may differ in a detail not shown here. Equal entries are not always repeated. Records with an inconclusive call do not appear. More than one record can exist for a structure, and the calls need not agree. Active and inactive are the calls of the source. Rule for the calls, unless noted: active = hit-call score of the fitted dose curve at least 0.9, where 1 is the maximum; inconclusive = response in the unintended direction; inactive = score below 0.9.

Key:
[1] = target: Estrogen receptor (Homo sapiens) (UniProt P03372); test: NVS_NR_hER: NovaScreen (NVS) Nuclear Receptor Binding Assay for human Estrogen Receptor (ER) (AID 2283348)
Chain of Estrogen receptor (Homo sapiens) (P03372 whole entry, looked up, the tested form may be a part): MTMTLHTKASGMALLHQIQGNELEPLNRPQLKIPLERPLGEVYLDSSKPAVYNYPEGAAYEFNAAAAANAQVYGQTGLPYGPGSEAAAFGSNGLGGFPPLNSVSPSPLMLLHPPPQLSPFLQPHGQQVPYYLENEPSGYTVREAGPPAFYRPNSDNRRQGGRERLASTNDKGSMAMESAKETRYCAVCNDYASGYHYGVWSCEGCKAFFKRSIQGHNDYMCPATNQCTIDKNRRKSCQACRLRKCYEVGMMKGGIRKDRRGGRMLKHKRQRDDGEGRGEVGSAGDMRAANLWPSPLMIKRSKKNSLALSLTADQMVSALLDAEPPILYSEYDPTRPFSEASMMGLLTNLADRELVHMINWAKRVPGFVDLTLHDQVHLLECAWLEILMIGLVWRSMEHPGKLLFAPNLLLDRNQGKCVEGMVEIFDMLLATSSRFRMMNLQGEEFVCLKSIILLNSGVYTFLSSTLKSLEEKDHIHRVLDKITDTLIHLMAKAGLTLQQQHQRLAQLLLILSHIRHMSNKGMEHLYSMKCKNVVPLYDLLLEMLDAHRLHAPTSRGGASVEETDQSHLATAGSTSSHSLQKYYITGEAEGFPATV
Outline: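 Cell-free radioligand binding with protein extracted from MCF7 cells; scintillation counting 18 hours after dosing. Loss of signal versus DMSO baseline read as displacement; primary single-concentration screen at 25 uM in duplicate, actives retested in concentration series.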

[2] = target: Estrogen receptor (Homo sapiens) (UniProt P03372); test: OT_ER_ERaERa_1440: Odyssey Thera (OT) 24-hour HEK293T Protein-Complementation Assay for Estrogen Receptor-alpha/-alpha Homodimer (AID 2283349);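 note: hits raise fluorescence above DMSO for agonists and antagonists alike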
Outline: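 Readout is the rise in mean fluorescence from reporter fragment complementation when ERα LBD (aa 310-547) units dimerize in HEK293T cells. Measured 24 h after dosing and analysed as increase over DMSO control.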

[3] = target: Estrogen receptor (Homo sapiens) (UniProt P03372); test: OT_ER_ERaERa_0480: Odyssey Thera (OT) 8-hour HEK293T Protein-Complementation Assay for Estrogen Receptor-alpha/-alpha Homodimer (AID 2283351);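 note: rise in fluorescence from reassembled reporter fragments on ERα LBD homodimer in nucleus or whole cell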
Outline: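 The readout is complementation of fragments fused to the human ER alpha ligand-binding domain (aa 310-547), stably expressed in HEK293T cells. After 8 h of exposure, the increase in nuclear/cytoplasmic fluorescence was measured by laser scanning cytometry and fitted relative to DMSO.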

[4] = target: Glutamate receptor ionotropic, kainate 1 (Rattus norvegicus) (UniProt P22756); test: NVS_IC_rKAR: NovaScreen (NVS) Ion Channel Assay for rat Kainic Acid Receptors (KAR) (AID 2283334; active = hit-call score of the fitted dose curve at least 0.9, where 1 is the maximum; inactive = score below 0.9)
Outline: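 Radioligand displacement binding using rat forebrain membranes, 1 h incubation, filter-based scintillation counting. Screened in duplicate at 25 uM, with actives retested in concentration-response up to 50 uM; fitted against DMSO.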

[5] = test system: guinea pig Histamine Receptor (H2), gene 100729734; test: NVS_GPCR_gH2: NovaScreen (NVS) G Protein-Coupled Receptor Assay for guinea pig Histamine Receptor (H2) (AID 2283342)
Outline: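 Radioligand displacement on guinea pig striatal membranes, 1 h after dosing, filter-based scintillation counting; loss of signal versus DMSO. Single-point screen at 25 uM in duplicate, then concentration-response up to 50 uM.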

NCBI gene 100848466 = test: NVS_NR_bPR: NovaScreen (NVS) Nuclear Receptor Binding Assay for bovine Progextron Receptor (PR) (AID 2283343);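 note: actives lower bound radioligand signal below DMSO meaning displacement of the label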
Outline: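 Bovine uterine membrane preparation, cell-free; radioligand competitive displacement measured by scintillation counting 18 hours after dosing. Loss of signal versus DMSO baseline indicates binding; primary HTS single concentration 25 uM in duplicate, actives followed in concentration series.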

[6] = target: chimpanzee Androgen Receptor (AR), AR (gene 747460) (UniProt O97775); test: NVS_NR_cAR: NovaScreen (NVS) Nuclear Receptor Binding Assay for chimpanzee Androgen Receptor (AR) (AID 2283346);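 note: radioligand displacement from AR measured by scintillation counting in a cell-free assay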
Chain of chimpanzee Androgen Receptor (AR), AR (gene 747460) (O97775 whole entry, looked up): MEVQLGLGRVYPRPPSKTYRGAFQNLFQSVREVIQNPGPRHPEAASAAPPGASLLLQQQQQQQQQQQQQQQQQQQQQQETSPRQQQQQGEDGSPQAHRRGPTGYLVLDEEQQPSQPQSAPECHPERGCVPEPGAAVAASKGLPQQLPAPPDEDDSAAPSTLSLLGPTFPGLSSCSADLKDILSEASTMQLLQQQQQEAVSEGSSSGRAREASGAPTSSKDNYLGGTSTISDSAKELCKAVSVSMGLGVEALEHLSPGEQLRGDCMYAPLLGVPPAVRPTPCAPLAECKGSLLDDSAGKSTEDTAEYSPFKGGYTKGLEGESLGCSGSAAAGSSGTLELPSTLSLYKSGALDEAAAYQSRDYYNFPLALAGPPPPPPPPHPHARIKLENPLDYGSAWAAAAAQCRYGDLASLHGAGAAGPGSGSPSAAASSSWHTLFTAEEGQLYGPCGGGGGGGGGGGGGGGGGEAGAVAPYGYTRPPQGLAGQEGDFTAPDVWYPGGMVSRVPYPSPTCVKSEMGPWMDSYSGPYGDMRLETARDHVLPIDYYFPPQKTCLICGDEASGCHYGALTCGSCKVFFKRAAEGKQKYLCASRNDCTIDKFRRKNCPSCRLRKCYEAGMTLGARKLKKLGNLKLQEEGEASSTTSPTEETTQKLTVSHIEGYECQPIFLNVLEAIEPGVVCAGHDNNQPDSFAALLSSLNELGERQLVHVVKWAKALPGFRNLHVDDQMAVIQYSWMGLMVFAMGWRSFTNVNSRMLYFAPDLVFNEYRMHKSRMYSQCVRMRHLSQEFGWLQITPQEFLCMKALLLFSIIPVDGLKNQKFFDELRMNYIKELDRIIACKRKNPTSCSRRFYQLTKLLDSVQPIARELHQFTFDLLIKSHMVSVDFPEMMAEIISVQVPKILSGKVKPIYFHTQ
Outline: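 Cell-free radioligand displacement using receptor protein extracted from Sf9/Sf21 cells; bound radioligand measured by scintillation counting 72 hours after chemical dosing. Loss of signal versus DMSO baseline indicates binding; primary screen single-concentration in duplicate at 25 uM, actives followed in concentration series.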

[7] = target: Bile acid receptor (Homo sapiens) (UniProt Q96RI1); test: NVS_NR_hFXR_Antagonist: NovaScreen (NVS) Nuclear Receptor Binding Assay for human Farnesoid X Receptor Antagonism (FXR) (AID 2283350)
Outline: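 Cell-free TR-FRET ligand-binding read-out on human FXR (NR1H4) in antagonist mode, measured 1 h after dosing. Primary screen in duplicate at 25 uM, actives retested in concentration series; signal loss scored versus DMSO.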

[8] = target: rat Mineralocorticoid Receptor (MR), Nr3c2 (gene 25672) (UniProt P22199); test: NVS_NR_rMR: NovaScreen (NVS) Nuclear Receptor Binding Assay for rat Mineralocorticoid Receptor (MR) (AID 2283355)
Outline: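 Cell-free radioligand binding to MR in adrenalectomized rat brain supernatant, scintillation counted 24 h after dosing. Loss of signal versus DMSO baseline marks displacement. Primary screen in duplicate at 25 uM; actives retested as concentration series.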

[9] = target: Small conductance calcium-activated potassium channel protein 1 (Rattus norvegicus) (UniProt P70606); test: NVS_IC_rKCaCh: NovaScreen (NVS) Ion Channel Assay for rat Potassium Channel, Ca2+ Act., VI (KCaCh) (AID 2283336)
Outline: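 Radioligand binding to rat forebrain membranes, cell-free, read 1 hour after dosing by filter-based scintillation counting. Compounds first run in duplicate at 25 uM, actives then in concentration series; loss of signal vs DMSO indicates displacement.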

[10] = target: Estrogen receptor (Homo sapiens) + Estrogen receptor beta (Homo sapiens) (UniProt P03372+Q92731); test: OT_ER_ERaERb_0480: Odyssey Thera (OT) 8-hour HEK293T Protein-Complementation Assay for Estrogen Receptor-alpha/-beta Heterodimer (AID 2283352)
Chain of Estrogen receptor (Homo sapiens) + Estrogen receptor beta (Homo sapiens) (P03372 whole entry, looked up): as the sequence (P03372 whole entry, looked up, the tested form may be a part) above
Chain of Estrogen receptor (Homo sapiens) + Estrogen receptor beta (Homo sapiens) (Q92731 whole entry, looked up): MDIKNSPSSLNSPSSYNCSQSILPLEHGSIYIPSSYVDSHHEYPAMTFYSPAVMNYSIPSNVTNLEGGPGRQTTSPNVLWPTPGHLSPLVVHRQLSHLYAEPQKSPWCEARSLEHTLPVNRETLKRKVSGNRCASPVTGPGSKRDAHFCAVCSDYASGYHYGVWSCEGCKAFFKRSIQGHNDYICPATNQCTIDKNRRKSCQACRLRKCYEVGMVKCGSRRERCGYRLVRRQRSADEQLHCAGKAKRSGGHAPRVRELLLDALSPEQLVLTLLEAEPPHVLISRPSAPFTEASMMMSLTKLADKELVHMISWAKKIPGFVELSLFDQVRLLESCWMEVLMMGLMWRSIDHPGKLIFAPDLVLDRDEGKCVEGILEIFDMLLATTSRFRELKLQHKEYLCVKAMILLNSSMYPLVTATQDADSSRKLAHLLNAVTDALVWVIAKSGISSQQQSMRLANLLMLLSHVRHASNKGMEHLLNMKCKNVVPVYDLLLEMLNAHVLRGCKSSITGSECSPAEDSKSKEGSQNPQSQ
Outline: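 Compound added to HEK293T cells carrying split-reporter-tagged ER-alpha and ER-beta LBDs, incubated 8 hours, then imaged by laser scanning cytometer. Signal rise in nucleus, or nucleus and cytoplasm, over vehicle was fitted in the positive direction.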

[11] = target: rat Peripheral-type Benzodiazepine Receptor (PBR), Tspo (gene 24230) (UniProt P16257); test: NVS_MP_rPBR: NovaScreen (NVS) Membrane Protein Assay for rat Peripheral-type Benzodiazepine Receptor (PBR) (AID 2283335)
Chain of rat Peripheral-type Benzodiazepine Receptor (PBR), Tspo (gene 24230) (P16257 whole entry, looked up): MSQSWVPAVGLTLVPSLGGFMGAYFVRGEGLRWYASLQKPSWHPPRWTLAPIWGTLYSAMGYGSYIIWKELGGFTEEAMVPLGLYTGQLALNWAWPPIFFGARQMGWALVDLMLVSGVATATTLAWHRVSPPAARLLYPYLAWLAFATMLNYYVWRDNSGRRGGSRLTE
Outline: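 Rat kidney membranes; radioligand binding with displacement, filter-based scintillation counting, 1 h incubation. Primary screen in duplicate at 25 uM, actives followed in concentration series; loss of binding vs DMSO.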

[12] = target: bovine Gamma-Aminobutyric Acid Type A Receptor Agonist (GABAR Agonist), GABRA1 (gene 780973) (UniProt P08219); test: NVS_LGIC_bGABAR_Agonist: NovaScreen (NVS) Ligand-Gated Ion Channel Assay for bovine Gamma-Aminobutyric Acid Type A Receptor Agonist (GABAR Agonist) (AID 2283338)
Outline: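 Radioligand binding to bovine cerebellar membranes in agonist format, read by filter-based scintillation counting after 1 h. Primary screen in duplicate at 25 uM, with actives followed in concentration series. Gain of signal versus DMSO.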

[13] = target: human Constitutive Androstane Receptor (CAR), NR1I3 (gene 9970) (UniProt Q14994); test: NVS_NR_hCAR_Antagonist: NovaScreen (NVS) Nuclear Receptor Binding Assay for human Constitutive Androstane Receptor Antagonism (CAR) (AID 2283344)
Chain of human Constitutive Androstane Receptor (CAR), NR1I3 (gene 9970) (Q14994 whole entry, looked up): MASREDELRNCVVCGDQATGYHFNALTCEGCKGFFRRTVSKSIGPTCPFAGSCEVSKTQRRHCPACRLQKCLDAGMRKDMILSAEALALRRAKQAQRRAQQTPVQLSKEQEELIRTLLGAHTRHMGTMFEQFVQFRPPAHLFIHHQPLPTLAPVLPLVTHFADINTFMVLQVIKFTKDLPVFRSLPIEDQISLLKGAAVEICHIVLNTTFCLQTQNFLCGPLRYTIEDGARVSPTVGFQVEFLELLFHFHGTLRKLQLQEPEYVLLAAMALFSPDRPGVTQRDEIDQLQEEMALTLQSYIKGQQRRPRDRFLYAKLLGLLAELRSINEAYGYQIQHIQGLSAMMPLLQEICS
Outline: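 Cell-free TR-FRET binding read 1 h after dosing, antagonist mode; loss of signal versus DMSO baseline. Primary screen in duplicate at a single 25 uM; actives retested in concentration series.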

[14] = target: Androgen Receptor/SRC-1 Co-activator, AR (gene 367) (UniProt P10275); test: OT_AR_ARSRC1_0480: Odyssey Thera (OT) 8-hour HEK293T Protein-Complementation Assay for Androgen Receptor/SRC-1 Co-activator (AID 2283354);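 note: hits raise the complementation signal above DMSO so AC50 marks enhancers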
Chain of Androgen Receptor/SRC-1 Co-activator, AR (gene 367) (P10275 whole entry, looked up, the tested form may be a part): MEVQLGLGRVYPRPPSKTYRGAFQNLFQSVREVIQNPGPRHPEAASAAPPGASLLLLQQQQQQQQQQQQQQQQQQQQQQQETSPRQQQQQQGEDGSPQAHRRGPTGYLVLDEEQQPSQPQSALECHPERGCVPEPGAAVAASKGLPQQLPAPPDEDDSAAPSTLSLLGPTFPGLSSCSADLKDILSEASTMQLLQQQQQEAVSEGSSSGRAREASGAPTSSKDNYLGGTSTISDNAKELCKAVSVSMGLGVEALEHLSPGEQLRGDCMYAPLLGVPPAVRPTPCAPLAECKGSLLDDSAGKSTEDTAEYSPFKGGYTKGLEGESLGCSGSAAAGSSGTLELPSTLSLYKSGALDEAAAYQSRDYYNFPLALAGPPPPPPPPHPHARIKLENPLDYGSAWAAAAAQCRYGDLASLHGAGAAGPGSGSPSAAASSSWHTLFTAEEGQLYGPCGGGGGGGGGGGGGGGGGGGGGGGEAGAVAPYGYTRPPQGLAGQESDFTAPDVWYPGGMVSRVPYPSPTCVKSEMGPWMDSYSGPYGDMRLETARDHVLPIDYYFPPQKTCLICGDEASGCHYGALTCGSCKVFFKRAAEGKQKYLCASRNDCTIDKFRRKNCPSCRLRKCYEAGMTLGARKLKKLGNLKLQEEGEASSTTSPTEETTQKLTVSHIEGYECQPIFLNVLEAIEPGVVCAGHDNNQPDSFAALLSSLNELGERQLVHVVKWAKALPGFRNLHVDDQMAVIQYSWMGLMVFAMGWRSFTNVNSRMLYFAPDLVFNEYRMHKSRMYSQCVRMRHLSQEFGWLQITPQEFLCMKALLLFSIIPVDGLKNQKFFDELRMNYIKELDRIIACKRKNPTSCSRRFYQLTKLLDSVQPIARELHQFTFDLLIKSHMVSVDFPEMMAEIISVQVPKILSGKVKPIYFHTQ
Outline: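 HEK293T cells stably expressing AR and SRC-1 fused to split Venus YFP fragments via (Gly4Ser)2 linkers were read 8 h after compound dosing. Complementation was imaged at 488 and 635nm, and nuclear/cytoplasmic fluorescence ratio (488nm) was taken over ≥400 cells; gain-of-signal versus DMSO.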

[15] = target: human Androgen Receptor (AR), AR (gene 367) (UniProt P10275); test: NVS_NR_hAR: NovaScreen (NVS) Nuclear Receptor Binding Assay for human Androgen Receptor (AR) (AID 2283332)
Chain of human Androgen Receptor (AR), AR (gene 367) (P10275 whole entry, looked up): as the sequence (P10275 whole entry, looked up, the tested form may be a part) above
Outline: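 Actives from a duplicate 25 uM single-point screen went on to concentration series. Read-out after 20 h was scintillation counting of displaced radioligand in LnCAP extract, with DMSO as baseline.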

[16] = NVS_IC_rCaBTZCHL: NovaScreen (NVS) Ion Channel Assay for Calcium Channel, Type L, Benzothiazepine Site (CaBTZCHL) (AID 2283337)
Outline: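 Radioligand displacement at the benzothiazepine site using rat cortical membranes; bound label measured by filtration and scintillation counting 1.5 h after dosing. Single-point 25 uM in duplicate, then concentration series; DMSO baseline.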

[17] = target: Voltage-gated inwardly rectifying potassium channel KCNH2 (Homo sapiens) (UniProt Q12809); test: NVS_IC_hKhERGCh: NovaScreen (NVS) Ion Channel Assay for human Potassium Channel ERG (KhERGCh) (AID 2283333)
Outline: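 Cell-free radioligand competition binding on hERG protein extracted from CHO cells, read by filter-based scintillation counting 0.75 h after dosing. Primary screen at 25 uM in duplicate, actives followed in concentration series. Signal loss fitted versus DMSO.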

[18] = target: rat Glycine Receptor, Strychnine-sensitive (GlyRStrySens), Glra1 (gene 25674) (UniProt P07727); test: NVS_LGIC_rGlyRStrySens: NovaScreen (NVS) Ligand-Gated Ion Channel Assay for rat Glycine Receptor, Strychnine-sensitive (GlyRStrySens) (AID 2283341)
Outline: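 Radioligand displacement on rat spinal cord membranes, 1 hr, filter scintillation read-out. Single-concentration duplicate screen at 25 uM; chemicals meeting threshold (e.g., 30% inhibition) rerun in concentration-response up to 50 uM. Loss of binding fitted versus DMSO.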

Measured: AC50

OC1CCCCC1
inactive: [1] | [2] | [3]
active: [1] 0.0267 µM

COC(=O)CCCCC(=O)OC
inactive: [4] | [2] | [3]

CC#C[C@]1(O)CC[C@H]2[C@@H]3CCC4=CC(=O)CCC4=C3[C@@H](c3ccc(N(C)C)cc3)C[C@@]21C
active: NCBI gene 100848466 0.00874 µM | [6] 16.7 nM and 46.7 nM | [8] 5.21 µM
inactive: [5] | [2] | [7] | [3]

CN(C)C=O
inactive: [9] | [1] | [2] | [3] | [10]

CCCCCCCCCCCCCC[N+](C)(C)C
inactive: [6] | [3]
active: [1] 35 µM

O=C(OCCOCCOC(=O)c1ccccc1)c1ccccc1
inactive: [11] | [12] | [13] | [2] | [7] | [3]

COCC(C)OCC(C)O (stereo not drawn)
inactive: [13] | [2] | [10] | [14]

O=c1c(-c2ccc(O)cc2)coc2cc(O)ccc12
inactive: [14]
active: [11] 14 µM

CCC(=C(c1ccc(O)cc1)c1ccc(OCCN(C)C)cc1)c1ccccc1
inactive: [11] | [7] | [14] | [8]
active: [15] 8.62 nM and 653 nM | [11] 4.37 µM and 3.09 µM | [16] 0.589 µM | [5] 1.33 µM | [13] 18.2 µM | [6] 6.21 µM and 12.9 µM | [14] 46.8 µM and 46.2 µM and 46.6 µM

CCCOc1sc(C(=O)N2CCC(c3cc(CN)ccc3F)CC2)c(C)c1Br
inactive: [11]
active: [17] 7.87 µM | [16] 3.64 µM | [5] 7.46 µM

NC(=O)N(O)[C@@H]1C=C[C@H](Oc2cccc(Oc3ccc(F)cc3)c2)C1
inactive: [18] | [5] | [1] | [2] | [3] | [10]

Cc1oc(-c2ccccc2)nc1CCOc1ccc(C[C@H](Nc2ccccc2C(=O)c2ccccc2)C(=O)O)cc1
active: [15] 1.92 µM | [11] 4.35 µM
inactive: [6] | [1] | [2] | [3] | [14]

CCCCCCCC(=O)O
inactive: [16] | [13] | [2] | [3] | [10]

O=C(O)c1ccccc1C(c1ccc(O)cc1)c1ccc(O)cc1
inactive: [6] | [2] | [3] | [10] | [14]
active: [13] 0.427 µM
